Gal4-VP16 FLuc = inhibits Gal4-VP16 luciferase reporter, ROR gamma counter-screen; Drosophila S2 Gal4-VP16 UAS-luciferase, luminescence, 20 h; AID 2546; Potency, µM (titrated, usually from 53.6 µM), without a hit: top-dose activity, negative = inhibition, most hits filed as inhibitors; actives 3.5% (n = 310,000);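 further: Gal4-VP16 expression switched on by copper sulfate through the metallothionein promoter; potency means the concentration at half of the fitted maximal effect; on the % scale 0 is the no-effect control and ±100 the full control effect; nearly all actives have a fitted effect of over 50% in size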
CtBP-E1A blk = blocks the CtBP interaction with E1A. AlphaScreen GST-E1A/His-CtBP binding, 1536-well; hits give low values. activity change, % (concentration not given with the values). actives 0.49% (n = 340,000). AID 651724; in the data active means activity change below about -65%; inconclusive means mostly about -30% to -63%; further: on the % scale 0 is the no-effect control and ±100 the full control effect
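Homogeneous bead-based format: GST-tagged E1A captured on glutathione donor beads, His-tagged CtBP on nickel acceptor beads; compounds precede bead addition by 2 h at 37 °C.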
RORgamma inh = ROR gamma (mouse) transcription inhibition. AID 2551. Potency, µM (top dose mostly 53.6 µM), for the others: top-dose activity change, negative = inhibition, actives largely listed as inhibitors. Drosophila S2 Gal4-RORgamma UAS-luciferase reporter, 20 h. actives 5.4% (n = 310,000). P51450; further: potency means the concentration at half of the fitted maximal effect; on the % scale 0 is the no-effect control and ±100 the full control effect; nearly all actives have a fitted effect of over 60% in size
Target sequence (P51450 whole entry, looked up, the tested form may be a part): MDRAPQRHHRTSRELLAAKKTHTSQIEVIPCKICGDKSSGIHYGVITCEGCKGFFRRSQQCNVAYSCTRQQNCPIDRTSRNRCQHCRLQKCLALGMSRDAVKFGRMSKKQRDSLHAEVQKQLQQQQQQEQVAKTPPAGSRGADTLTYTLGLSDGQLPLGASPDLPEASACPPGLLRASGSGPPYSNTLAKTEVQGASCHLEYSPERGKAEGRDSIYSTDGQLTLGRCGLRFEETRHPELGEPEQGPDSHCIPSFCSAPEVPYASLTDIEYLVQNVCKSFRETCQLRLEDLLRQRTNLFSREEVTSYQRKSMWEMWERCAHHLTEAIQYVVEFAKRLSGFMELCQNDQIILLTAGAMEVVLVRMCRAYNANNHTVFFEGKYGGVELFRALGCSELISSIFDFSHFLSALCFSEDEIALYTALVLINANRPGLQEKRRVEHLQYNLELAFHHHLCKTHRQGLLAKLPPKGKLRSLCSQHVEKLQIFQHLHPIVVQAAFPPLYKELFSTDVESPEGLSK
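Drosophila S2 cells stably expressing Gal4-DBD/mouse RORγ fusion under metallothionein promoter plus UAS-luciferase; compound 1 h, then 700 uM CuSO4 induction for 20 h at ambient temperature; inhibition read as reduced luminescence.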
Six1-Eya2 inh = blocks human Six1 binding to Eya2; AlphaScreen GST-Six1/His-Eya2 binding, biochemical; hits give low values; AID 651725; actives 0.56% (n = 360,000); activity change, % (test concentration not listed); in the data active means activity change below about -65%; inconclusive means mostly about -30% to -63%; further: on the % scale 0 is the no-effect control and ±100 the full control effect
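AlphaScreen with GST-Six1 and His-Eya2 (5X mix: 250 nM and 500 nM), glutathione donor and nickel acceptor beads; buffer 50 mM Tris pH 8.0, 300 mM NaCl, 1 mM TCEP; 1 h at 37 C in the dark.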
p53 reactivator = mutant p53 re-activation in reporter cells | Potency, µM (titrated, usually from 92.2 µM), for inactives: at the top dose activity change, positive = activation, most hits filed as activators | actives 0.063% (n = 320,000) | H1299 p53-A138V BP100-luciferase reporter, luminescence, 24 h; further: potency means the concentration at half of the fitted maximal effect; % of control where 0% means no effect; nearly all actives have a fitted effect of over 45% in size
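p53-null H1299 cells stably carrying temperature-sensitive p53-A138V and a BP100-luciferase reporter were pinned with compounds (4-point, 1:5 series) and held 24 hrs at 37 deg C. Luminescence was read 10 min after detection reagent.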
* marks the source's active call; other numbers are inactive results; ? = inconclusive; · = no result shown; [ ] = remark or other dose. Most compounds without a hit are left out; they make up all but 5.4% or so of the library. Unless noted, the call rests on the fitted dose curve; in most records, active means well fitted curve in the direction sought with a large enough effect; inconclusive means small, poorly fitted or top-dose-only effect, or another doubt; inactive means no such curve, though single readings can be large; an effect the other way counts as inactive or inconclusive.

SMILES | Gal4-VP16 FLuc | CtBP-E1A blk | RORgamma inh | Six1-Eya2 inh | p53 reactivator
CCOC(=O)N1CCC(NC(=O)C2CCN(S(=O)(=O)N3CCC(C)CC3)CC2)CC1 | -7.4% | 0.5 | 21.0% | 1.5 | ?
COc1cccc2oc(SC)cc(=O)c12 | ? | · | 31.6µM* | · | ·
CCN1CCN(CCCNC(=O)c2ccc3c(=O)n(CCc4ccccc4)c(=O)[nH]c3c2)CC1 | -9.0% | 0.0 | -7.2% | 10.5 | -8.2%
C(=C\c1ccccc1)/C=N/Nc1nc2ccccc2s1 | ? | 3.2 | 7.94µM* | 4.0 | ?
CC(C)c1ccc(NC(=O)c2ccc3c(c2)C(=O)N(Cc2cccnc2)C3=O)cc1 | 17.8µM* | -4.0 | ? | -2.0 | -8.6%
N#CC1=C(S)N(c2ccccc2)C(c2ccco2)NC1=O (stereo unspecified) | -3.9% | 2.7 | 24.8% | -2.0 | 1.5%
Cc1ccc(/C=C2\Sc3ccccc3C2=O)s1 | ? | -10.2 | 11.2µM* | -28.4 | 15.1%
Cc1ccc(CNC(=O)CNC(=O)c2ccc(Br)o2)cc1 | -6.8% | 1.2 | -31.6% | 2.7 | ?
N#CC1=C(N)SC(N)=C(C#N)C1CCc1ccccc1 | ? | -18.9 | 7.94µM* | -8.8 | -17.4%
C/C(=N/O)c1ccccn1 | 0.5% | ? | -28.2% | ? | 1.5%
CCOc1ccc(C(C)NC(=S)NCc2ccc(F)cc2)cc1 (stereo unspecified) | 3.16µM* | 1.0 | 3.55µM* | -5.2 | -9.0%
CC1=NN(C(=O)c2cccc(Cn3nc(C)c([N+](=O)[O-])c3C)c2)C(O)(C(F)(F)F)C1 (stereo unspecified) | 7.08µM* | -10.7 | 3.16µM* | -0.9 | -3.2%
Cc1ccc2[nH]c(C(=O)NN=C3CCCCC3)c(-c3ccccc3)c2c1 | 10µM* | 4.9 | 5.01µM* | 2.0 | 25.6%
COc1ccc(C(C)(NC(C)=O)c2nc(-c3cccc(F)c3)cs2)cc1 (stereo unspecified) | · | 8.0 | · | 0.2 | ·
CN(C)NC(=S)Nc1ccc(S(=O)(=O)N2CCCCC2)cc1 | 5.62µM* | -12.0 | 2.82µM* | 4.3 | -5.2%
Cc1ccnc(NC(=O)/C=C/c2ccccc2[N+](=O)[O-])c1 | -11.8% | · | -27.1% | · | -0.5%
CC1CC(C)(C)Nc2ccc(OC(=O)c3ccco3)cc21 (stereo unspecified) | 2.51µM* | -12.1 | 5.01µM* | -20.7 | -14.5%
Cc1ccccc1C(=O)Nc1ccc(C(=O)N/N=C/c2ccncc2)cc1 | 6.8% | 0.9 | -2.9% | -17.6 | -5.9%
C=CCn1c(SCc2csc(-c3ccc(C)cc3)n2)nnc1-c1ccccc1OC | ? | -2.4 | ? | -4.8 | 8.8%
Cc1cc(C)c2sc(NNC(=O)c3ccc(S(=O)(=O)N4CCc5ccccc5C4)cc3)nc2c1 | 5.01µM* | -23.1 | 4.47µM* | -3.8 | ?
FC(F)(F)c1cccc(Cl)c1 | -7.9% | · | 17.8% | · | ·
COc1ccc(C(=O)N/N=C\c2ccoc2)cc1 | 0.8% | -4.7 | -19.8% | 5.9 | 25.1%
CNc1nc2c(N)ncnc2n1[C@@H]1O[C@@H]2COP(=O)(O)O[C@H]2[C@H]1O | 3.2% | · | -0.9% | · | ·
Clc1ccc(SCc2cn3ccccc3n2)cc1 | -12.3% | 6.3 | 8.91µM* | -1.0 | 1.4%
S=c1[nH]nc(-c2ccc(Cl)cc2Cl)n1-c1ccc(Cl)cc1 | ? | 1.6 | 6.31µM* | -3.9 | ?
SMILES | Gal4-VP16 FLuc | CtBP-E1A blk | RORgamma inh | Six1-Eya2 inh | p53 reactivator
Oc1ccc(Br)cc1/C=N/NC(=S)NCCc1ccccc1 | 15.8µM* | -18.5 | 15.8µM* | -24.0 | 11.1%
O=C(O)COc1ccccc1C(Nc1cccnc1)c1cc(Cl)c2cccnc2c1O (stereo unspecified) | -8.2% | -91.2* | 11.8% | -67.0* | -1.4%
CCS(=O)(=O)N1CCC(N2CCC(C)CC2)CC1 | -10.6% | 1.6 | -14.4% | 2.6 | 1.2%
CN(C)c1ccc(C(=S)NC2CCCCC2)cc1 | 2.7% | -16.2 | 8.91µM* | -12.1 | 12.8%
CC(=NNC(=S)N1CC2CCC(CC2)C1)c1cnccn1 | · | -93.9* | · | -92.1* | ·
CCCn1c(/C=N/Nc2nc3ccccc3[nH]2)nc2ccccc21 | 3.16µM* | -18.4 | 2µM* | -9.7 | ?
CN(NS(=O)(=O)c1ccc(F)cc1)c1ncc(C(F)(F)F)cc1Cl | 6.31µM* | -4.3 | 3.16µM* | 17.5 | -2.9%
O=C(CCCC(=O)N/N=C\c1ccccn1)N/N=C\c1ccccn1 | -2.0% | -5.3 | -2.4% | 2.0 | 1.7%
Cc1cccc(NC(=S)NCCc2ccccc2)n1 | 3.16µM* | -17.5 | 0.562µM* | -2.1 | -2.6%
NNC(=O)c1cccn(Cc2cccc(C(F)(F)F)c2)c1=O | ? | 0.0 | ? | -8.2 | 10.7%
CO[C@@H]1COC(=O)[C@H](C)NC(=O)C/C=C\[C@@H](C)[C@@H](NS(=O)(=O)c2ccc(C)cc2)COC(=O)C/C=C\[C@@H]1C | -0.8%[10 µM] | · | -1.2%[10 µM] | · | ·
Cc1ccccc1C(=O)Nc1ccc2c(c1)OCCO2 | ? | · | 8.91µM* | 10.0 | -11.7%
CCOc1ccc(CCN2C(=S)N([C@@H](Cc3ccc(O)cc3)CN3CCC[C@@H]3CN3C(=S)NC[C@@H]3CC(C)C)C[C@@H]2Cc2ccc(O)cc2)cc1 | · | -14.8 | · | -11.9 | ·
CCOc1ccccc1NC(=S)N1CCN(c2cccc(OC)c2)CC1 | ? | -5.7 | 12.6µM* | -10.4 | -6.4%
CCOc1ccc(NC(=S)NCCCN2CCN(c3ccc(OC)cc3)CC2)cc1 | ? | -15.2 | 5.01µM* | -11.6 | 7.6%
CSc1nn2c(C(F)(F)F)cc(C(F)(F)F)nc2c1C(N)=O | 21.6% | 9.5 | 2.1% | 6.7 | -0.4%
O=C(CNCc1ccccn1)N1CCc2ccccc2C1 | -2.5% | -94.7* | -25.8% | -89.0* | 11.5%
Cc1cccnc1Nc1nc(-c2ccccc2)cs1 | · | -0.2 | · | -4.7 | ·
CC1CCC2C(=O)N3C(CCC(C)[C@@H]3c3ccc(-c4ccco4)cc3)C(=O)N2C1c1cccc(N2CCCC2=O)c1 (stereo partly specified) | ? | · | 40.0%[10 µM] | · | ·
O=c1[nH]c(/C=C/c2ccccn2)nc2ccccc12 | -10.1% | · | ? | -8.0 | 11.2µM*
CCOC(=O)Nc1nc(-c2ccccc2)c(C(=O)c2ccccc2)s1 | -22.4% | 3.3 | 12.6µM* | -4.0 | 8.6%
O=C(/C=C/c1ccccc1)NC(=S)NNC(=O)Cc1cccs1 | 5.01µM* | -14.6 | 2.51µM* | -12.2 | 19.1%
NS(=O)(=O)c1ccc(NC(=S)Nc2ccn(Cc3cccc4ccccc34)n2)cc1 | ? | -25.0 | 10µM* | -7.8 | -1.2%
CC1=CC2(O)OCCN(CCO)C2=CC1=O (stereo unspecified) | 15.8µM* | -7.8 | 15.8µM* | -1.8 | 27.6%
Nn1c(COc2ccccc2F)nnc1SCC(=O)NC1CCS(=O)(=O)C1 (stereo unspecified) | · | -0.9 | · | -0.5 | 4.6%
COC(=O)N/N=C/c1ccc([N+](=O)[O-])s1 | -22.4% | 0.5 | -19.0% | 4.0 | ?

High-throughput results: PubChem BioAssay, National Center for Advancing Translational Sciences (NCATS)
